Test results from PubChem BioAssay (NCI).
The panel holds about 83,000 compounds, 20% with a hit somewhere; the sample as a whole holds those more often.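 Method: cells in 96-well plates; compound added at one concentration; 48 h incubation; percent growth measured; values under 10 scored active.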 A number with no mark means an inactive call. Calls of active or inactive are those of the source.

How the values were obtained:
Test in all cases: NCI-60 one-dose screen, 48 h (100 = growth as untreated, 0 = no growth, -100 = all killed)
Conditions in all cases: 10 µM unless noted
NCI-H23 lung = test system: NCI-H23 lung
NCI-H226 lung = test system: NCI-H226 lung
NCI-H322M lung = test system: NCI-H322M lung
HOP-62 NSCLC = test system: HOP-62 NSCLC
NCI-H460 lung = test system: NCI-H460 lung
HOP-92 NSCLC = test system: HOP-92 NSCLC
NCI-H522 lung = test system: NCI-H522 lung
A549/ATCC NSCLC = test system: A549/ATCC NSCLC
COLO 205 colon = test system: COLO 205 colon
DU-145 prostate = test system: DU-145 prostate
K-562 leukemia = test system: K-562 leukemia
MALME-3M melanoma = test system: MALME-3M melanoma
MDA-MB-231 breast = test system: MDA-MB-231 breast
RXF 393 renal = test system: RXF 393 renal
SF-268 CNS = test system: SF-268 CNS
SF-295 CNS = test system: SF-295 CNS
SF-539 CNS = test system: SF-539 CNS
UACC-257 melanoma = test system: UACC-257 melanoma
M14 melanoma = test system: M14 melanoma
786-0 renal = test system: 786-0 renal

SMILES	growth (NCI-H23 lung)	growth (NCI-H226 lung)	growth (NCI-H322M lung)	growth (HOP-62 NSCLC)	growth (NCI-H460 lung)	growth (HOP-92 NSCLC)	growth (NCI-H522 lung)	growth (A549/ATCC NSCLC)	growth (COLO 205 colon)	growth (DU-145 prostate)	growth (K-562 leukemia)	growth (MALME-3M melanoma)	growth (MDA-MB-231 breast)	growth (RXF 393 renal)	growth (SF-268 CNS)	growth (SF-295 CNS)	growth (SF-539 CNS)	growth (UACC-257 melanoma)	growth (M14 melanoma)	growth (786-0 renal)
COc1cc(Nc2ccnc3ccc(Br)cc23)cc(OC)c1OC	53.8%	78.8%	63.5%	23.2%	7.02% (active)	49%	-17.8% (active)	37.5%	39%	59.1%	10.2%	46.7%	38%	2.9% (active)	47.6%	25.6%	12.7%	38.2%	14.3%	–
CCCC(CCC)NCC(O)c1cc(-c2ccc(C(F)(F)F)cc2)nc(C(F)(F)F)c1 (stereo not given)	-59.4% (active)	-69.5% (active)	0.686% (active)	-64.8% (active)	-60.1% (active)	-71.5% (active)	-77.5% (active)	-59.6% (active)	–	-26.2% (active)	-51.1% (active)	-63.7% (active)	-66.9% (active)	-97% (active)	-40.5% (active)	–	-72.2% (active)	-76.9% (active)	-74.8% (active)	-61.5% (active)
ClCc1cccc(CSc2ncnc3c2ncn3Cc2cccc(CCl)c2)c1	33.9%	-54.8% (active)	101%	-38.8% (active)	36.7%	99.3%	-69.8% (active)	88.7%	–	50.4%	14.2%	41.7%	12%	-20.2% (active)	17%	92%	58.2%	42.5%	-71.8% (active)	13%
Cc1cccc(C(=O)O)n1	123%	93.9%	108%	106%	105%	6.89% (active)	90.8%	102%	–	116%	102%	111%	120%	–	107%	98%	99.7%	105%	108%	112%
Oc1ccc(-c2cnc(-c3ccccc3)[nH]2)c(O)c1	108%	86.2%	94.9%	-12.1% (active)	110%	58.7%	99.8%	24.8%	117%	157%	94.7%	76.5%	92.1%	–	100%	–	107%	-22.6% (active)	119%	–
COC(=O)/C=C/c1cc(OC(C)=O)c2c(c1)[C@@H](C(=O)OC)[C@H](c1ccc(OC(C)=O)c(OC(C)=O)c1)O2	20.7%	-7.97% (active)	60%	24%	11.4%	12.9%	-25.3% (active)	20.6%	–	-9.78% (active)	8.05% (active)	48.7%	14.1%	37.1%	24.2%	23.9%	-23.9% (active)	48.3%	2.76% (active)	21.5%
COC(=O)c1cc(Cl)cc([N+](=O)[O-])c1O	111%	97.9%	115%	104%	116%	83.8%	99.5%	105%	–	–	68.9%	114%	123%	97.1%	112%	101%	107%	100%	94.9%	108%
O=C1C=CC(=O)N1CO	124%	113%	117%	115%	123%	120%	103%	109%	–	–	-29.9% (active)	130%	109%	168%	111%	131%	111%	109%	109%	113%
C/C(=C\C(=N\N=C(N)N)c1ccc(Cl)cc1)c1ccc(Cl)cc1	-71.5% (active)	-69.6% (active)	-36% (active)	-86.3% (active)	-66.8% (active)	-77% (active)	-88.4% (active)	-81.3% (active)	–	-91.4% (active)	-51.7% (active)	-64.6% (active)	-73.1% (active)	-95.8% (active)	-89.2% (active)	–	-73.7% (active)	-72.5% (active)	-79.7% (active)	-70.3% (active)
C#CC[C@@H]1C[C@]2(C)[C@H]3CC[C@@H]4[C@H]5C(C(=C)C)CC[C@]5(C(=O)NCCCCN)CC[C@@]4(C)[C@]3(C)CC[C@H]2C(C)(C)[C@H]1OC(C)=O (stereo not given in full)	11.7%	96.1%	60.4%	105%	-56.5% (active)	42.2%	-64.4% (active)	-54.1% (active)	–	-77.8% (active)	-9.82% (active)	46.6%	-81.2% (active)	-89.2% (active)	91.6%	–	-82.9% (active)	85.9%	-58.5% (active)	-87.5% (active)
Cn1nc(C(F)(F)F)cc1-c1cc(Cl)c(OCc2ccc(Cl)cc2)c(-c2ccc(Cl)c(C(F)(F)F)c2)c1O	4.69% (active)	-13.3% (active)	9.05% (active)	-28.6% (active)	0.354% (active)	-25.8% (active)	1.3% (active)	13.2%	–	11.5%	8.16% (active)	-26.5% (active)	-21.8% (active)	-17.6% (active)	2.82% (active)	–	-12.5% (active)	1.55% (active)	-13.5% (active)	-4.08% (active)
Cc1ccc(CSCc2ccc(C(=O)NC3CC3)o2)cc1	82%	105%	80.8%	109%	52.2%	75.2%	43.5%	45.3%	–	80.5%	40%	96.4%	35.3%	92.7%	83.2%	–	79.8%	93.5%	57.3%	91.6%
COc1ccc2c(c1)CCCC21C(=O)Nc2ccccc21 (stereo not given)	101%	102%	91.6%	96.5%	115%	99.3%	83.2%	95.2%	–	103%	–	102%	99.4%	110%	86.6%	–	101%	110%	109%	99.3%
COc1ccc(/C=C(/C(=O)N2CCN(c3ccccc3)CC2)c2cc(OC)c(OC)c(OC)c2)cc1N	39.4%	40.5%	49.8%	30.4%	6.98% (active)	92.2%	3.2% (active)	24%	–	15.2%	6.11% (active)	66.3%	22.1%	-1.82% (active)	46.6%	7.2% (active)	-17.4% (active)	69.2%	1.47% (active)	25.7%
Cc1[nH]n(C(=O)c2ccncc2)c(=O)c1N=Nc1ccc(O)c(C(=O)O)c1	106%	86.3%	91.3%	-3.17% (active)	114%	62.7%	104%	21.9%	113%	132%	91.1%	94.2%	94%	–	106%	–	100%	-14.1% (active)	114%	–
Cc1ccccc1N1C(c2ccccc2)=NNC12C=CC(=O)c1c(O)cccc12 (stereo not given)	31.4%	87.8%	99.1%	31.1%	89.6%	137%	54.6%	68.1%	95.7%	94.9%	63.3%	75.1%	73.5%	115%	76.7%	54.5%	76.2%	45.3%	75.5%	–
